Laboratory results as given in PubChem BioAssay (EPA / NIEHS).
Inconclusive results are not listed. Active and inactive are the calls of the source. Rule for the calls, unless noted: active = hit-call score of the fitted dose curve at least 0.9, where 1 is the maximum; inconclusive = response in the unintended direction; inactive = score below 0.9.

What was measured:
TIMP1, TIMP1 (gene 7076) = assay: LTEA_HepaRG_TIMP1: Life Technologies and Expression Analysis (LTEA) Assay for TIMP1 using HepaRG (AID 2283534; active = hit-call score of the fitted dose curve at least 0.9, where 1 is the maximum; inactive = score below 0.9); settings: mRNA level, 48 h; actives raise or lower the signal
How it was run: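 Readout is TIMP1 mRNA level measured by qRT-PCR and normalized to three housekeeping genes. Human HepaRG cells were treated for 48 h in duplicate at eight concentrations up to 100 uM (0.5% DMSO); gain or loss fitted against DMSO.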

[1] = read-out: Tumor necrosis factor receptor 1 (TNFRSF1A), TNFRSF1A (gene 7132); assay: LTEA_HepaRG_TNFRSF1A: Life Technologies and Expression Analysis (LTEA) Assay for Tumor necrosis factor receptor 1 (TNFRSF1A) using HepaRG (AID 2283535; active = hit-call score of the fitted dose curve at least 0.9, where 1 is the maximum; inactive = score below 0.9); settings: mRNA level, 48 h; actives raise or lower the signal
How it was run: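 Read-out is TNFRSF1A transcript level by TaqMan qRT-PCR, normalized to three housekeeping genes, scored as gain or loss of signal versus 0.5% DMSO. Human HepaRG cells received test chemicals for 48 h at up to 100 uM (half-log series).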

[2] = read-out: Thyroid Hormone Responsive (THRSP), THRSP (gene 7069); assay: LTEA_HepaRG_THRSP: Life Technologies and Expression Analysis (LTEA) Assay for Thyroid Hormone Responsive (THRSP) using HepaRG (AID 2283536; active = hit-call score of the fitted dose curve at least 0.9, where 1 is the maximum; inactive = score below 0.9); settings: mRNA level, 48 h; actives raise or lower the signal
How it was run: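 Differentiated human HepaRG cells were exposed in duplicate for 48 h in serum-free induction medium to eight concentrations (top 100 uM, half-log steps, 0.5% DMSO). Expression was quantified by TaqMan qRT-PCR, normalized to ACTB, GAPDH and POLR2A, with bidirectional fitting against DMSO.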

[3] = read-out: UDP glucuronosyltransferase (UGT1A1), UGT1A1 (gene 54658); assay: LTEA_HepaRG_UGT1A1: Life Technologies and Expression Analysis (LTEA) Assay for UDP glucuronosyltransferase (UGT1A1) using HepaRG (AID 2283538; active = hit-call score of the fitted dose curve at least 0.9, where 1 is the maximum; inactive = score below 0.9); settings: mRNA level, 48 h; actives raise or lower the signal
How it was run: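 Differentiated human HepaRG cells in serum-free induction medium were exposed in duplicate for 48 h to eight half-log concentrations up to 100 uM in 0.5% DMSO. UGT1A1 mRNA was quantified by TaqMan qRT-PCR, normalized to ACTB, GAPDH and POLR2A, and fitted bidirectionally against DMSO.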

[4] = read-out: X-box binding protein 1 (XBP1), XBP1 (gene 7494); assay: LTEA_HepaRG_XBP1: Life Technologies and Expression Analysis (LTEA) Assay for X-box binding protein 1 (XBP1) using HepaRG (AID 2283540; active = hit-call score of the fitted dose curve at least 0.9, where 1 is the maximum; inactive = score below 0.9); settings: mRNA level, 48 h; actives raise or lower the signal
How it was run: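 Transcript levels of XBP1, measured by qRT-PCR and normalised to three housekeeping genes, were fitted bidirectionally relative to 0.5% DMSO controls. Human HepaRG cells received eight-point half-log dilutions from 100 uM for 48 h.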

[5] = LTEA_HepaRG_LDH_cytotoxicity: Cytotoxicity Assessment in the Life Technologies and Expression Analysis (LTEA) Assay (AID 2283563);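 for AC50: LDH activity released into spent culture medium as a marker of cell death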
How it was run: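 Cells were thawed and plated for 48 h. Medium was then replaced with serum-free induction medium. Chemicals (8 half-log points, maximum 100 uM, 0.5% DMSO) were added in duplicate for 48 h, after which spent medium was assayed for LDH.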

[6] = ATG_XTT_Cytotoxicity: Cytotoxicity Assessment in the Attagene TRANS-FACTORIAL HepG2 Assay (AID 2283584)
How it was run: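 Cells: human HepG2, transiently transfected with MRTU reporter constructs. Exposure 24 h. Readout: XTT, cell number. Baseline/neg ctrl DMSO; loss-of-signal scored.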

[7] = Tanguay_ZF_120hpf_MORT_legacy: (Legacy) Oregon State University Tanguay Lab 120 Hour Post-fertilization zebrafish Assay for Mortality (AID 2283633)
How it was run: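 5D WT zebrafish, chorion removed 4 hpf; 1 embryo/well from 6 hpf; static exposure to 120 hpf, 28C, dark, sealed. Final DMSO 0.64%. Readout: binary mortality, brightfield, 24 + 120 hpf; DMSO as negative control.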

[8] = Tanguay_ZF_120hpf_YSE_legacy: (Legacy) Oregon State University Tanguay Lab 120 Hour Post-fertilization zebrafish Assay for Yolk Sac Edema (AID 2283634);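 for AC50: actives raise the incidence of yolk sac edema above the DMSO baseline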
How it was run: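 Dechorionate (pronase, 4 hpf) → place one 6 hpf embryo per well → static compound exposure, sealed and foil-covered, 28C, to 120 hpf → record yolk sac edema as present or absent. Final DMSO 0.64%.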

[9] = Tanguay_ZF_120hpf_AXIS_legacy: (Legacy) Oregon State University Tanguay Lab 120 Hour Post-fertilization zebrafish Assay for Body Axis Malformation (AID 2283635);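 for AC50: potency for an increased fraction of larvae scored with body axis malformation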
How it was run: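 Chorion is removed with pronase at 4 hpf, then single 6 hpf embryos are dosed (final DMSO 0.64%) and held statically at 28C in sealed, foil-covered plates. At 120 hpf body axis malformation is recorded as present or absent.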

[10] = Tanguay_ZF_120hpf_EYE_legacy: (Legacy) Oregon State University Tanguay Lab 120 Hour Post-fertilization zebrafish Assay for Eye Malformation (AID 2283636);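 note: binary presence or absence of eye malformation scored by brightfield in 120 hpf larvae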
How it was run: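 Dechorionated wild-type Tropical 5D zebrafish embryos were exposed statically from 6 hpf, one per well, to 120 hpf at 28C in sealed, foil-covered plates with 0.64% DMSO. Eye malformation was scored present/absent by brightfield microscopy against DMSO controls.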

[11] = Tanguay_ZF_120hpf_SNOU_legacy: (Legacy) Oregon State University Tanguay Lab 120 Hour Post-fertilization zebrafish Assay for Snout Malformation (AID 2283637)
How it was run: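 Tropical 5D wild-type zebrafish embryos, dechorionated with pronase at 4 hpf, were exposed singly from 6 hpf to 120 hpf statically at 28C in 0.64% DMSO. Snout malformation was scored present/absent by brightfield microscopy, fitted against DMSO.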

[12] = read-out: UDP glucuronosyltransferase (UGT1A6), UGT1A6 (gene 54578); assay: LTEA_HepaRG_UGT1A6: Life Technologies and Expression Analysis (LTEA) Assay for UDP glucuronosyltransferase (UGT1A6) using HepaRG (AID 2283539; active = hit-call score of the fitted dose curve at least 0.9, where 1 is the maximum; inactive = score below 0.9); settings: mRNA level, 48 h; actives raise or lower the signal
How it was run: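 HepaRG, 48 h post-plating switch to serum-free induction medium; chemical 48 h, 100 uM top, half-log x8, duplicate, 0.5% DMSO. Phenobarbital 1mM induction control. UGT1A6 mRNA by TaqMan qRT-PCR; gain/loss fit vs DMSO.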

[13] = Tanguay_ZF_120hpf_JAW_legacy: (Legacy) Oregon State University Tanguay Lab 120 Hour Post-fertilization zebrafish Assay for Jaw Malformation (AID 2283638);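 for AC50: active means more embryos with jaw malformation than DMSO controls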
How it was run: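 Steps: dechorionate 4 hpf embryos (pronase); plate 1/well at 6 hpf; add test chemical, 0.64% DMSO final; seal, cover, hold at 28C statically to 120 hpf; score jaw defect presence/absence microscopically. Dead embryos not scored.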

[14] = biological target: Cellular tumor antigen p53 (Homo sapiens) (UniProt P04637); assay: TOX21_p53_BLA_p2_ratio: Tox21 HCT-116 p53 Agonism Beta-lactamase Assay, Ratio, Phase 2 (AID 2283592)
How it was run: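 HCT116 p53-bla; 4000 cells/well; 5 h pre-incubation; cpd in DMSO, 217-fold dilution; 16 h 37C/5% CO2; CCF4-AM 2 h RT; Ex 405, Em 460/530 ratio; DMSO = baseline; positive fitting direction.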

[15] = TOX21_p53_BLA_p3_viability: Viability Assessment in the Tox21 HCT-116 p53 Agonism Beta-lactamase Assay, Phase 3 (AID 2283593);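 note: cells exposed to compound for 16 h before reading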
How it was run: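 HCT-116 cells (4000/well) rested 5 h at 37C, then got DMSO compounds by pin tool (217-fold dilution) for 16 h at 37C, 5% CO2. After the bla read, CellTiter-Glo was added and luminescence read at 30 min, room temperature.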

[16] = biological target: Cellular tumor antigen p53 (Homo sapiens) (UniProt P04637); assay: TOX21_p53_BLA_p3_ratio: Tox21 HCT-116 p53 Agonism Beta-lactamase Assay, Ratio, Phase 3 (AID 2283596)
How it was run: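 HCT116 p53-bla cells (4000/well) given compound in DMSO (217-fold dilution) after 5 h, incubated 16 h at 37C. CCF4-AM substrate 2 h at room temperature; 460/530 nm emission ratio, gain fitted against DMSO.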

[17] = TOX21_p53_BLA_p4_viability: Viability Assessment in the Tox21 HCT-116 p53 Agonism Beta-lactamase Assay, Phase 4 (AID 2283597);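 note: hits lower the luminescence signal meaning cytotoxicity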
How it was run: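 Cells plated, 5 h pre-incubation; DMSO compounds pinned (217-fold dilution); 16 h, 37C/5% CO2; CCF4-AM 2 h RT; CellTiter-Glo 30 min RT; luminescence read.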

[18] = biological target: Cellular tumor antigen p53 (Homo sapiens) (UniProt P04637); assay: TOX21_p53_BLA_p4_ratio: Tox21 HCT-116 p53 Agonism Beta-lactamase Assay, Ratio, Phase 4 (AID 2283601)
How it was run: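 HCT116 cells carrying an inducible beta-lactamase reporter were plated at 4000 cells/well, rested 5 h, then exposed to compounds in DMSO (217-fold dilution) for 16 h at 37C. CCF4-AM substrate was loaded 2 h at room temperature; 460/530 nm emission ratio scored gain-of-signal versus DMSO.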

[19] = biological target: Cellular tumor antigen p53 (Homo sapiens) (UniProt P04637); assay: TOX21_p53_BLA_p5_ratio: Tox21 HCT-116 p53 Agonism Beta-lactamase Assay, Ratio, Phase 5 (AID 2283599)
How it was run: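 HCT-116 cells carrying a p53-inducible beta-lactamase reporter were seeded at 4000 cells/well and dosed after 5 h with compound in DMSO (217-fold dilution). After 16 h at 37C, CCF4-AM substrate was added for 2 h, and the 460/530 nm emission ratio was scored as gain-of-signal versus DMSO.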

Measured: AC50

Cellular tumor antigen p53 (Homo sapiens), sequence (P04637 whole entry, looked up): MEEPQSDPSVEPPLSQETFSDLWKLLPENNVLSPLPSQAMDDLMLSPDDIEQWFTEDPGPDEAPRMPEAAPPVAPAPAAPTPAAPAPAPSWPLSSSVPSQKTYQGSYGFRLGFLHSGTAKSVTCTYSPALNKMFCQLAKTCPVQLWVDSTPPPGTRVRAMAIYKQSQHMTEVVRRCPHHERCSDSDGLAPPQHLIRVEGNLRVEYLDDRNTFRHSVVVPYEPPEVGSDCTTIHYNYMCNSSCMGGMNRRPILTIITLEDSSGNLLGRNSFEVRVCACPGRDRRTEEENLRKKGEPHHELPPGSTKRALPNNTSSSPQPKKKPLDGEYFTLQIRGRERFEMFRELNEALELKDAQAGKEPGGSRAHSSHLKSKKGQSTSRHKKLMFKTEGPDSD

NC(=O)N1c2ccccc2C=Cc2ccccc21
active: [3] 21.6 µM
not listed: [12] | [13] | [14] | [15] | [16] | [17] | [18] | [19]
inactive: all other assays above

CCCCCCCC1CCC(=O)O1 (configuration not stated)
inactive: TIMP1, TIMP1 (gene 7076) | [1] | [2] | [3] | [12] | [4] | [7] | [9] | [10]
active: [8] 25.9 µM | [11] 31.9 µM | [13] 40.3 µM

Cc1ncc([C@@H](CCCCCCc2ccc3c(n2)NCCC3)CC(=O)O)cn1
inactive: TIMP1, TIMP1 (gene 7076) | [1] | [2] | [3] | [4] | [5] | [7] | [8] | [9] | [10] | [11]

CCCCCOC(C)=O
not listed: [5] | [13] | [14] | [15] | [16] | [17] | [18] | [19]
inactive: all other assays above

CCCCCCCCCCCCCCO
not listed: [2] | [13] | [19]
inactive: all other assays above

Cc1nccn1-c1ccc(Sc2cccc(C3(C(N)=O)CCOCC3)c2)cc1
inactive: TIMP1, TIMP1 (gene 7076) | [7] | [8] | [10] | [11]
active: [1] 7.54 µM | [2] 10.8 µM | [3] 23 µM | [4] 7.33 µM | [5] 20.3 µM

COc1cc(C(C)C)c2c(c1)S(=O)(=O)N(COc1cc(=O)n3cccc(OCCN4CCCCC4)c3n1)C2=O
inactive: [1] | [4] | [7] | [8] | [10]
active: TIMP1, TIMP1 (gene 7076) 19.8 µM | [2] 20.8 µM | [3] 22.6 µM | [12] 19.9 µM | [5] 19.2 µM | [9] 32.4 µM | [11] 24.6 µM

CCc1cccc(CC)c1N
not listed: [2] | [10] | [11] | [13] | [17]
inactive: all other assays above

O=C(O)[C@H](O)[C@@H](O)C(=O)O
inactive: TIMP1, TIMP1 (gene 7076) | [1] | [2] | [3] | [4] | [5] | [7] | [8] | [9] | [11] | [13]

NNC(=O)c1ccncc1
not listed: [12] | [13] | [16] | [19]
inactive: all other assays above

C=CCc1cc(S(=O)(=O)c2ccc(O)c(CC=C)c2)ccc1O
inactive: TIMP1, TIMP1 (gene 7076) | [1] | [3] | [6] | [7] | [8] | [9] | [10] | [11]
active: [2] 88.4 µM | [12] 80.7 µM | [4] 66.7 µM | [5] 76.7 µM

O=c1[nH]cnc2c1ncn2[C@H]1CC[C@@H](CO)O1
not listed: [12] | [13] | [14] | [15] | [16] | [17] | [18] | [19]
inactive: all other assays above

OC[C@H]1O[C@@](CO)(O[C@H]2O[C@H](CO)[C@@H](O)[C@H](O)[C@H]2O)[C@@H](O)[C@@H]1O
not listed: [13] | [14] | [15] | [16] | [17] | [18] | [19]
inactive: all other assays above

CCc1ccc(O)c(C(C)(C)C)c1
active: [14] 69.7 µM | [17] 79.1 µM | [18] 53.1 µM
not listed: [2] | [9] | [19]
inactive: all other assays above

OC(Cn1cncn1)(Cn1cncn1)c1ccc(F)cc1F
not listed: [10]
inactive: all other assays above

CCCCC(CC)C(=O)OCCOCCOCCOC(=O)C(CC)CCCC (configuration not stated)
active: [1] 78.2 µM
not listed: [6] | [19]
inactive: all other assays above

Nc1ccn([C@@H]2O[C@H](CO)[C@@H](O)[C@@H]2O)c(=O)n1
not listed: [2] | [13] | [14] | [15] | [16] | [17] | [18] | [19]
inactive: all other assays above
